The values below come from PubChem BioAssay (NCATS).

Test [1] can be described thus: Quantitative High-Throughput drug screen in 47 multiple myeloma cell lines against the NCATS MIPE library collection: Karpas417_ECACC cell viability assay (AID 1918961). To be noted: Karpas417 myeloma viability, CellTiter-Glo ATP luminescence, 48 h; viability (% of DMSO): at 45.8 µM (top of the series). The procedure, abridged:
(§1)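 Myeloma cell lines, 500 cells per well, exposed to MIPE 4.0 library compounds for 48 h at 37C, 5% CO2. Viability from ATP by CellTiter-Glo luminescence; normalised to DMSO (100%) and media-only (0%) wells.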
For orientation: Cellular ATP, detected with luciferase, serves as a proxy for viable cell number.

Test [2] in a line: Quantitative High-Throughput drug screen in 47 multiple myeloma cell lines against the NCATS MIPE library collection: KHM11_PLB cell viability assay (AID 1918962). Note: nearly all actives have a fitted effect of over 35% in size. The procedure, abridged:
as §1

Test [3] is described as follows: Quantitative High-Throughput drug screen in 47 multiple myeloma cell lines against the NCATS MIPE library collection: JIM3_ECACC cell viability assay (AID 1918963; note: nearly all actives have a fitted effect of over 35% in size). The procedure, abridged: as §1
A short description of test [4]: Quantitative High-Throughput drug screen in 47 multiple myeloma cell lines against the NCATS MIPE library collection: INA6_PLB cell viability assay (AID 1918965; note: nearly all actives have a fitted effect of over 55% in size). The procedure, abridged: as §1
Test [5] is described as follows: Quantitative High-Throughput drug screen in 47 multiple myeloma cell lines against the NCATS MIPE library collection: JJN3_DSMZ cell viability assay (AID 1918966; note: nearly all actives have a fitted effect of over 50% in size). Summed up:
(§2)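 Inhibition of cell viability is measured here. Each line was plated at 500 cells per well, treated with MIPE 4.0 drugs, kept 48 hours at 37C, then assayed for ATP content by CellTiter-Glo luminescence.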

The nature of test [6]: Quantitative High-Throughput drug screen in 47 multiple myeloma cell lines against the NCATS MIPE library collection: H1112_PLB cell viability assay (AID 1918967; note: nearly all actives have a fitted effect of over 30% in size). The procedure, abridged: as §2
A short description of test [7]: Quantitative High-Throughput drug screen in 47 multiple myeloma cell lines against the NCATS MIPE library collection: Karpas25_ECACC cell viability assay (AID 1918968; note: nearly all actives have a fitted effect of over 35% in size). The procedure, abridged: as §2
A short description of test [8]: Quantitative High-Throughput drug screen in 47 multiple myeloma cell lines against the NCATS MIPE library collection: KMS27_JCRB cell viability assay (AID 1918970). Note: nearly all actives have a fitted effect of over 30% in size. The procedure, abridged:
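ATP-based viability (CellTiter-Glo luminescence) is measured in cells treated 48 h with approved and investigational drugs at 37 °C. Controls are DMSO-only wells for full viability and media-only wells for none.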

The nature of test [9]: Quantitative High-Throughput drug screen in 47 multiple myeloma cell lines against the NCATS MIPE library collection: KMS12BM_JCRB cell viability assay (AID 1918971). Note: nearly all actives have a fitted effect of over 35% in size. The procedure, abridged:
(§3)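 Luminescent ATP measurement with CellTiter-Glo gives viability, scaled between DMSO-only wells (100%) and media-only wells (0%). Cells, 500 per well, faced library compounds for 48 hours at 37C.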

The nature of test [10]: Quantitative High-Throughput drug screen in 47 multiple myeloma cell lines against the NCATS MIPE library collection: KMS12PE_JCRB cell viability assay (AID 1918972). Note: nearly all actives have a fitted effect of over 30% in size. The procedure, abridged: as §1
Test [11] is described as follows: Quantitative High-Throughput drug screen in 47 multiple myeloma cell lines against the NCATS MIPE library collection: KMS20_JCRB cell viability assay (AID 1918973). Note: nearly all actives have a fitted effect of over 45% in size. The procedure, abridged: as §2
Test [12] is described as follows: Quantitative High-Throughput drug screen in 47 multiple myeloma cell lines against the NCATS MIPE library collection: KMS26_JCRB cell viability assay (AID 1918975). Note: nearly all actives have a fitted effect of over 45% in size. The procedure, abridged: as §3
The nature of test [13]: Quantitative High-Throughput drug screen in 47 multiple myeloma cell lines against the NCATS MIPE library collection: NCIH929_DSMZ cell viability assay (AID 1918978). Note: nearly all actives have a fitted effect of over 35% in size. Summed up: (§4)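 500 cells/well per myeloma line exposed to pinned MIPE 4.0 compounds for 48 h at 37 °C, 5% CO2. Viability read as ATP by CellTiter-Glo luminescence, normalised to DMSO-only (100%) and media-only (0%) wells.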

Test [14] in a line: Quantitative High-Throughput drug screen in 47 multiple myeloma cell lines against the NCATS MIPE library collection: OCIMY1_PLB cell viability assay (AID 1918979). Note: nearly all actives have a fitted effect of over 35% in size. Summed up: as §4
Test [15] in a line: Quantitative High-Throughput drug screen in 47 multiple myeloma cell lines against the NCATS MIPE library collection: KMS21BM_JCRB cell viability assay (AID 1918974). To be noted: ATP luminescence, 48 h; viability: at 45.8 µM (top of the series) unless noted. Summed up: as §2
Test [16] is described as follows: Quantitative High-Throughput drug screen in 47 multiple myeloma cell lines against the NCATS MIPE library collection: MOLP8_DSMZ cell viability assay (AID 1918977). Note: nearly all actives have a fitted effect of over 45% in size. The procedure, abridged: as §4
Test [17] can be described thus: Quantitative High-Throughput drug screen in 47 multiple myeloma cell lines against the NCATS MIPE library collection: JIM1_ECACC cell viability assay (AID 1918964). Summed up:
as §2

Test [18] can be described thus: Quantitative High-Throughput drug screen in 47 multiple myeloma cell lines against the NCATS MIPE library collection: MM1S_ATCC cell viability assay (AID 1918980). Note: nearly all actives have a fitted effect of over 45% in size. Summed up: as §4
Test [19] in a line: Quantitative High-Throughput drug screen in 47 multiple myeloma cell lines against the NCATS MIPE library collection: KMM1_JCRB cell viability assay (AID 1918960). Note: nearly all actives have a fitted effect of over 30% in size. The procedure, abridged:
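Luminescence from CellTiter-Glo, taken after 5 min at room temperature, reports cellular ATP as viability. Cells (500 per well) had been treated 48 h at 37 °C with MIPE 4.0 compounds, scaled between DMSO and medium-only controls.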

Test [20] in a line: Quantitative High-Throughput drug screen in 47 multiple myeloma cell lines against the NCATS MIPE library collection: MMM1_PLB cell viability assay (AID 1918976). Note: nearly all actives have a fitted effect of over 35% in size. Summed up:
as §4

Inconclusive results are not listed. Active and inactive are the calls of the source. Calls come from the whole dose curve; as a rule, active = well fitted curve in the direction sought with a large enough effect; inconclusive = small, poorly fitted or top-dose-only effect, or another doubt; inactive = no such curve, though single readings can be large; an effect the other way counts as inactive or inconclusive.
Potency is the fitted concentration of half-maximal effect.

For `Nc1nc(Nc2ccc(S(N)(=O)=O)cc2)nn1C(=O)c1c(F)cccc1F`, the Potency in [1] is 3320 nM (active); in test [2], 2960 nM (active); in test [3], 7430 nM (active); in [4] it was 1480 nM (active); in [5] it was 5260 nM (active); in test [6] it was 8330 nM (active). Moreover, the Potency in test [7] was 6620 nM (active); in [8] it was 4180 nM (active); in test [9] it was 5900 nM (active); in [10] it was 6620 nM (active); in [11], 4180 nM (active); in test [12], 7430 nM (active). Besides, the Potency is 4180 nM (active) in [13] and 13200 nM (active) in [14].
With `CC(C)c1nn(-c2c(Cl)cccc2Cl)c2nc(Cc3ccc(OCCO)cc3)[nH]c(=O)c12`, the Potency result in test [1], in [8], in [10] and in [15] was “inactive” throughout. The Potency was 148 nM (active) in [2]; 166 nM (active) in [3]; 83.3 nM (active) in test [4]; 83.3 nM (active) in test [5]; 37.2 nM (active) in test [7]; 74.3 nM (active) in test [9]. Further, the Potency in [11] is 166 nM (active); in test [12], 148 nM (active); in test [16] it was 132 nM (active); in test [14], 235 nM (active).
Regarding `Cc1ccc(C(=O)Nc2cccc(C(F)(F)F)c2)cc1-c1ccc2nc(NCCN3CCOCC3)ncc2c1`, the Potency in [1] was 1180 nM (active); in [2], 743 nM (active); in test [3] it was 13200 nM (active); in [17], 1050 nM (active); in test [4], 3320 nM (active); in test [5] it was 16600 nM (active). Also, the Potency in test [6] was 14800 nM (active); in test [7] it was 5260 nM (active); in test [8], 2960 nM (active); in test [9] it was 8330 nM (active); in test [10] it was 2640 nM (active); in [11], 1660 nM (active). In addition, the Potency in [15] is 1660 nM (active); in test [16], 3320 nM (active); in test [13] it was 5260 nM (active); in test [14], 18700 nM (active); in [18] it was 16600 nM (active).
As for `O=C(Nc1cc(C(F)(F)F)cc(C(F)(F)F)c1)c1cc(Cl)ccc1O`, the Potency in [1] is 590 nM (active); in [2], 1480 nM (active); in [3], 662 nM (active); in test [17] it was 1050 nM (active); in [4], 1660 nM (active); in [5], 1870 nM (active). In addition, the Potency in [7] is 372 nM (active); in test [8] it was 833 nM (active); in test [9], 833 nM (active); in [10], 526 nM (active); in test [11], 1320 nM (active); in test [15], 526 nM (active). Also, the Potency is 1180 nM (active) in test [12]; 1480 nM (active) in test [16]; 1480 nM (active) in test [13]; 3320 nM (active) in [14]; 590 nM (active) in test [18].
With `COc1cccc(Nc2c(C(N)=O)cnc3c(C)cc(S(=O)(=O)c4cccc(C(=O)N(C)C)c4)cc23)c1`, the values for the Potency in test [19] and in [10] were 10200 nM (active) and 12900 nM (active), respectively. The Potency result in test [3] and in test [9] was “inactive” in each case.
With `O=C(C=Cc1cccnc1)NCCCCC1CCN(C(=O)c2ccccc2)CC1`, the Potency in test [1] is 13200 nM (active); in [2], 23.5 nM (active); in [3], 1 nM (active); in test [4], 1 nM (active); in test [5], 20.9 nM (active); in [6], 13.2 nM (active). Besides, the Potency was 5.9 nM (active) in test [7]; 13.2 nM (active) in [8]; 20.9 nM (active) in test [9]; 14.8 nM (active) in test [10]; 16.6 nM (active) in [15]; 5.3 nM (active) in test [12]. The values for the Potency in test [13] and in test [18] were 13.2 nM (active) and 29.6 nM (active), respectively. Moreover, the Potency result in [16] is “inactive”.
With `COc1ccc2c(OCc3nnc4ccc(-c5ccccc5)nn34)ccnc2c1`, the Potency entry in test [19], in [3], in [6], in test [7], in test [9] and in [20] was “inactive” each time. The Potency entry in test [13], in [14] and in test [18] was “inactive” each time.
With `Cc1cc(Nc2cc(N3CCN(C)CC3)nc(Sc3ccc(NC(=O)C4CC4)cc3)n2)n[nH]1`, the Potency in [1] is 7430 nM (active); in test [2], 1320 nM (active); in test [3] it was 5260 nM (active); in test [17], 6620 nM (active); in test [4], 16600 nM (active); in [5], 16600 nM (active). Further, the Potency in [7] was 18700 nM (active); in [8] it was 11.8 nM (active); in test [10], 166 nM (active); in test [11] it was 4690 nM (active); in [12], 14800 nM (active); in [16], 5900 nM (active). For the same molecule, the Potency in test [13] is 5900 nM (active); in test [18], 13200 nM (active).
Turning to `Nc1ccccc1NC(=O)c1ccc(CNC(=O)OCc2cccnc2)cc1`, the Potency in [1] is 469 nM (active); in test [2], 4180 nM (active); in test [3], 2960 nM (active); in test [17], 1480 nM (active); in test [4], 418 nM (active); in test [6], 2350 nM (active). In addition, the Potency is 833 nM (active) in test [7]; 526 nM (active) in [8]; 1320 nM (active) in test [9]; 743 nM (active) in [10]; 526 nM (active) in test [11]; 469 nM (active) in test [15]. For the same molecule, the Potency was 4690 nM (active) in test [20]; 1480 nM (active) in [16]; 1320 nM (active) in [13]; 4690 nM (active) in test [14]; 935 nM (active) in test [18].
As to `COC(=O)C[C@](O)(CCCC(C)(C)O)C(=O)O[C@@H]1C(OC)=C[C@]23CCCN2CCc2cc4c(cc2[C@H]13)OCO4`, the Potency result in test [1], in test [2], in [3], in [17], in [6] and in test [8] was “inactive” in each case. In addition, the Potency entry in test [9], in [10], in [16], in [13], in test [14] and in [18] was “inactive” each time.
Take `CC1(C)O[C@@H]2C[C@@H]3[C@H]4C[C@@H](F)C5=CC(=O)C=C[C@]5(C)[C@@]4(F)[C@@H](O)C[C@]3(C)[C@]2(C(=O)CO)O1`: the Potency result in [1], in test [2], in test [3], in test [4], in test [5] and in [6] was “inactive” each time. The Potency entry in [9], in [13] and in test [14] was “inactive” throughout. Besides, the Potency in [7] is 7.4 nM (active).
Consider `C[C@H]1C[C@@H]2[C@@H]([C@@H](O)C[C@@]3(C)[C@H]2CC[C@]3(O)C(=O)CO)[C@@]2(C)C=CC(=O)C=C12`, for which the values for the Potency in test [1] and in test [7] were 132 nM (active) and 105 nM (active), respectively. The Potency entry in test [2], in [3], in test [17], in test [5], in test [9] and in test [10] was “inactive” in each case. Further, the Potency entry in test [12], in test [20], in test [13] and in [14] was “inactive” in each case.
